AID inhibitor: activation induced cytidine deaminase inhibition | AID deamination FRET fluorescence, UDG-coupled, 4 h | Potency, µM (series often up to 115 µM), actives largely listed as inhibitors | Q9GZX7 | 91,000 compounds, 0.32% hits | AID 1347428; further: nearly all actives have a fitted effect of over 25% in size
Target sequence (Q9GZX7 whole entry, looked up): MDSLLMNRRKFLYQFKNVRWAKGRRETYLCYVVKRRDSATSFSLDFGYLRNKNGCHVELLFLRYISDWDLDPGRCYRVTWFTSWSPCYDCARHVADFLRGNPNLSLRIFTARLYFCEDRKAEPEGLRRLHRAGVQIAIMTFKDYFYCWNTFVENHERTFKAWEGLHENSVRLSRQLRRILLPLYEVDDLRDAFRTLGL
UDG counter: UDG inhibition counter-screen; Potency, µM (doses to about 115 µM), for the others: top-dose activity change, negative = inhibition, usual class: inhibitors; 91,000 compounds, 0.14% hits; FRET deamination/UDG coupled assay, UDG read, 4 h; further: nearly all actives have a fitted effect of over 65% in size
* marks the source's active call; other numbers are inactive results; i = inactive; u = inconclusive; [ ] = remark or other dose. The list is not random: actives were taken first. Their share in the collection is about 0.4%. The call rests on the fitted dose curve; in most records, active means well fitted curve in the direction sought with a large enough effect; inconclusive means small, poorly fitted or top-dose-only effect, or another doubt; inactive means no such curve, though single readings can be large; an effect the other way counts as inactive or inconclusive. On the % scale 0 is the no-effect control and ±100 the full control effect; potency means the concentration at half of the fitted maximal effect.

SMILES	AID inhibitor	UDG counter
CCN(C(=O)c1cc2c(=O)n3cccc(C)c3nc2s1)c1ccc(C)c(C)c1	u	-2%[57.5 µM]
COc1ccc(N2C(=O)c3cc4oc(C)cc4n3CC2(C)C(=O)NC2CCCCCC2)cc1OC (stereo unspecified)	i	1%
COc1cc(C(c2c(C)[nH][nH]c2=O)c2c(C)[nH][nH]c2=O)ccc1OC(=O)c1ccccc1OC	u	-14%
Cc1ccc(Cl)cc1N1CCN(S(=O)(=O)c2ccc3c(c2)CCCN3C(=O)C2CCC2)CC1	i	-6%
CCCCNC(=S)N(C)/N=C/c1cc(Br)ccc1F	i	1%
O=C(C1=C(c2ccccc2)S(=O)(=O)CCO1)N(Cc1cccc(Cl)c1)c1ccccn1	i	0%
CC(=O)N1CCc2c(sc3c2c(=O)n(Cc2ccccc2)c(=O)n3Cc2ccccc2Cl)C1	22µM*	-29%
COc1ccccc1Cc1nc2ccccc2nc1SCC(=O)N1CCc2ccccc21	i	0%
Cc1cc(C)c(S(=O)(=O)N2CCN(Cc3nc4ccc(C)cc4o3)CC2)c(C)c1	u	89µM*
CCC(C)(C)C(=O)N1CCC(C(=O)Nc2cc(C)ccn2)CC1	i	1%
Cc1ccc(Cc2c(C)nc3c(-c4ccccc4)c(C)[nH]n3c2=O)cc1	i	-5%
Cc1ccc(Cc2nc3ccccc3nc2SCC(=O)N2CCC(C)CC2)cc1	u	-12%
N#Cc1ccccc1OCc1csc(-c2ccccc2)n1	u	89µM*
COc1ccc(CNC(=O)Nc2ccc3c(c2)N(C)C(=O)c2ccccc2S3)cc1OC	89µM*	4%[57.5 µM]
COc1ccc(CNC(=O)C(=O)NCC(c2ccc3c(c2)OCO3)N2CCOCC2)cc1 (stereo unspecified)	i	1%[57.5 µM]
COc1ccccc1Cc1nc2ccccc2nc1SCC(=O)N1CCCCC1	u	89µM*
CCc1nn(C(C)C(=O)N2CCN(c3cccc(C(F)(F)F)c3)CC2)c(=O)c2cc3occc3n12 (stereo unspecified)	32µM*	-15%
Cc1ccc(C)c(-c2ccc(=O)n(Cc3ccc(F)cc3Cl)n2)c1	32µM*	u
CSc1ccc(-c2ccnc3nc(N4CCOCC4)[nH]c(=O)c23)cc1	i	4%
O=C(O)c1cccc(NC(=O)c2cccc(S(=O)(=O)Nc3cccc(C(=O)O)c3)c2)c1	i	-7%
COc1ccc(C(=O)N(Cc2ccco2)Cc2ccc(C)o2)cc1	i	13%[57.5 µM]
CCOCCCNC(=O)c1cc2c(-c3ccc(OC)c(OC)c3)nn(C)c2s1	i	0%
CCN(CC)CCNC(=O)C(=O)NCC(c1ccc2c(c1)OCO2)N1CCOCC1 (stereo unspecified)	i	8%[57.5 µM]
Cc1oc(-c2ccc(Cl)cc2)nc1CN1CCCC(C(=O)NCc2ccccc2)C1 (stereo unspecified)	i	89µM*
COC(=O)c1ccc(CNC(=O)C2CC=CCC2)cc1 (stereo unspecified)	i	0%
SMILES	AID inhibitor	UDG counter
Cc1cccc(-c2nc(CN3CCCC(C(=O)N4CCN(c5cc(Cl)ccc5C)CC4)C3)c(C)o2)c1 (stereo unspecified)	u	89µM*
CCN(CC)C(=O)CSc1nc(-c2ccccc2F)nc2c1Cc1c(CO)cnc(C)c1O2	28µM*	5%
CCc1ccc(NC(=O)C2CCCN(S(=O)(=O)c3ccc(F)cc3)C2)cc1 (stereo unspecified)	i	-1%
CCOc1ccccc1NC(=O)C(CC)Sc1nc2ncccc2[nH]1 (stereo unspecified)	i	-2%[57.5 µM]
Cc1ccccc1NC(=O)Cn1c(=O)n(CCc2ccccc2)c(=O)c2sc3ccccc3c21	i	-10%
COc1cccc(-c2nc(N3CCCCCC3)c3ccccc3n2)c1O	u	89µM*
COc1ccc(NC(=O)CN(Cc2ccccc2)S(=O)(=O)c2ccc(C)cc2)cc1Cl	i	89µM*
CCC1=Nc2cc(C(=O)NCc3ccccc3Cl)ccc2Sc2ccc(C)cc21	i	-6%
Cc1ccc(NC(=O)c2c(C)oc3ncnc(N4CCCCC4)c23)cc1Cl	i	u
CCN(CC)C(=O)CSc1nc(-c2ccc(C)cc2)nc2c1Cc1c(CO)cnc(C)c1O2	45µM*	5%
CCn1cc(C(=O)NCCc2ccc(OC)c(OC)c2)c(=O)c2cc(S(=O)(=O)N(C)C3CCCCC3)ccc21	16µM*	-23%
Cc1cc(C)c(/C=C/c2onc(C)c2S(=O)(=O)N2CCC(C(=O)N3CCN(c4ccc(Cl)cc4)CC3)CC2)c(C)c1	i	-2%
N#C/C(=C/c1ccc(OC(F)(F)C(F)C(F)(F)F)cc1)C(=O)NC1CC1 (stereo unspecified)	i	-7%
Cc1ccc(-n2c(SCC(N)=O)nc3c(c2=O)C2(CCCC2)Cc2ccccc2-3)cc1	i	79µM*
CC1CCN(S(=O)(=O)c2ccc3c(c2)N(CC(=O)NCCCN2CCCCC2)C(=O)CS3)CC1	i	0%
Cc1nc(-c2ccncc2)[nH]c(=O)c1CC(=O)N(C)C(C)C(C)(C)C (stereo unspecified)	i	3%
COCCNC(=O)NC(=O)Cn1nc(C(=O)O)c2ccccc2c1=O	i	1%
CNc1oc(-c2ccccc2F)nc1S(=O)(=O)c1ccc2c(c1)OCCO2	i	79µM*
COc1ccc(Br)cc1CNC(=O)c1cnc2sc(N3CCCCCC3)nn2c1=O	18µM*	-6%
